Screening results as filed in PubChem BioAssay.
Sampled rows, rich in hits. Any-hit rate of the full collection: about 3.7%.
Nrf2 ARE act = Nrf2 pathway activation. AREc32 ARE-luciferase reporter (MCF7-derived line), luminescence, 24 h. Potency, µM (series often up to 46.1 µM), for the others: at the highest dose activation, actives largely listed as activators. hit rate 0.31% among 410,000; also: % of control where 0% means no effect; nearly all actives have a fitted effect of over 65% in size
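Each well held 1000 AREc32 cells, which were incubated with compound for 24 hr at 37 deg C after overnight attachment, and ARE reporter activity was quantified by firefly luciferase luminescence.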
A549 viability = kills or reduces viability of A549 cells in Nrf2 counter-screen. hit rate 0.16% among 390,000. AID 504648. Potency, µM (top dose mostly 46 µM), for inactives: at the top dose activity change, negative = cytotoxicity, actives largely listed as inhibitors. A549 ARE-Fluc cells, CellTiter-Fluor viability, 18-24 h; also: % is scaled to controls: 0 for no effect and ±100 for the full control effect
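A549 ARE_Fluc cells in 5% FBS OPTI-MEM were exposed to compounds in concentration-response for 18-24 h at 37 deg C. Viability was read by CellTiter-Fluor fluorescence (Ex 405/Em 525) after 30 min, before the luciferase read.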
ELG1 repair inh = ELG1-dependent DNA repair inhibition | hit rate 2.3% among 330,000 | Potency, µM (doses to about 46.1 µM), without a hit: at the top dose activity change, negative = inhibition, most hits filed as inhibitors | HEK293T ELG1-luciferase reporter, luminescence, 16 h; DNA damage induced by 5-fluorouridine; also: % is scaled to controls: 0 for no effect and ±100 for the full control effect; nearly all actives have a fitted effect of over 55% in size
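Overnight (16 hr) co-exposure of 2,000 cells/well to 5-fluorouridine and compound at 37 °C preceded detection. Luciferase was quantified via ONE-Glo luminescence; loss of signal denotes inhibition.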
Nrf2 block = Nrf2 pathway inhibition; A549 ARE-Fluc reporter, luciferase luminescence, 18-24 h; Potency, µM (series often up to 46 µM), for inactives: top-dose activity change, negative = inhibition, actives largely listed as inhibitors; hit rate 2.1% among 360,000; AID 504444; also: % is scaled to controls: 0 for no effect and ±100 for the full control effect; nearly all actives have a fitted effect of over 60% in size
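Reporter: ARE-Fluc in A549. Exposure: 18-24 h, 37 °C, 5% CO2, 5% FBS OPTI-MEM. Readouts: fluorescent cytotoxicity (CellTiter-Fluor), then luminescent Nrf2 signal after BugLite.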
Numbers without * were called inactive; ? = inconclusive; · = no result given. Calls follow the shape of the dose curve; as a rule, active = well fitted curve in the direction sought with a large enough effect; inconclusive = small, poorly fitted or top-dose-only effect, or another doubt; inactive = no such curve, though single readings can be large; an effect the other way counts as inactive or inconclusive. Potency is read from the fitted curve at half-maximal effect.

SMILES	Nrf2 ARE act	A549 viability	ELG1 repair inh	Nrf2 block
Cc1ccc[n+](CC2OCc3ccccc3CO2)c1	-1%	0%	-21%	7.3µM*
C=CCn1c(SCC(=O)c2cccs2)nc2sc(CC)cc2c1=O	0%	-19%	21µM*	?
O=C(N/N=C/c1ccc(Cl)cc1Cl)c1ccncc1	0%	-1%	14%	1%
CC(=O)c1ccc(NC(=O)Cn2nc(N3CCN(c4ccccc4)CC3)ccc2=O)cc1	4%	-12%	·	?
CCCn1c(CN(C)Cc2ccccc2)nc2c1c(=O)n(C)c(=O)n2C	0%	-13%	12µM*	?
Cc1ccc(C(=O)Nc2ccc(N3CCN(C(=O)c4cccs4)CC3)cc2)c(Cl)c1	0%	-12%	?	23µM*
CCOCCCNC(=O)c1cc2c(=O)n(CC)c3ccccc3c2s1	1%	1%	-16%	?
COc1ccc(-c2sc3ccc(OC)cc3c2-c2ccc(O)cc2)cc1	-1%	0%	23µM*	?
CCOc1ccc(N=c2oc3cc(O)ccc3cc2C(=O)NCC2CCCO2)cc1 (stereo not given)	0%	-3%	2.1µM*	-17%
CCN1C(=O)c2cccc3c(S(=O)(=O)N(C(C)=O)c4ccc(OC(C)=O)cc4)ccc1c23	29%	-16%	?	26µM*
COc1ccc(S(=O)(=O)Nc2ccc3ccccc3c2)cc1C	4%	-15%	?	21µM*
S=C(Nc1ccc(Nc2ccccc2)cc1)NC1CCCCCC1	4%	?	?	18µM*
CCc1ccccc1Nc1cc(C(=O)NC2CCC(C)CC2)c2ccccc2n1 (stereo not given)	1%	6%	·	?
Cc1ccc2nc(N3CCN(C(=O)C4COc5ccccc5O4)CC3)sc2c1 (stereo not given)	1%	-2%	·	·
Oc1ccc(/C=N\Nc2cc(N3CCOCC3)nc(N3CCOCC3)n2)c(O)c1	3%	-19%	10µM*	-15%
CC(C)Cn1c(=O)c2ccccc2n2c(CCC(=O)Nc3ccc(F)c(F)c3)nnc12	-1%	0%	·	17%
Cc1c(C(=O)O)sc2nc(CSc3ncc(C(F)(F)F)cc3Cl)[nH]c(=O)c12	0%	-2%	9%	-8%
CCOC(=O)c1c(C)oc2nc(C)nc(NCc3ccccc3Cl)c12	-1%	12%	·	27%
O=C1c2ccccc2C(=O)c2c1oc(C(F)(F)F)c2C(=O)c1ccccc1	-2%	?	?	?
CCOC(=O)c1[nH]c2ccc(F)cc2c1NC(=O)c1cc(OC)c(OC)c(OC)c1	7%	-4%	7.3µM*	?
CCN(CC(=O)Nc1c(F)cccc1F)C(=O)c1cccc(S(=O)(=O)N2CCCc3ccccc32)c1	0%	?	·	26µM*
COc1ccc(CC(=O)N2CCc3cc(OC)c(OC)cc3C2O)cc1OC (stereo not given)	0%	2%	-2%	-9%
O=C(c1cc(S(=O)(=O)N2CCOCC2)ccc1F)N(CCc1ccccc1)Cc1ccccc1	3%	-12%	-18%	-21%
Cc1ccc(NC(=O)c2ccc(C)cc2)cc1	-1%	-3%	?	?
Cc1ccc(COC(=O)c2cccc(S(=O)(=O)N3CCCCCC3)c2)cc1	0%	-4%	?	-1%
SMILES	Nrf2 ARE act	A549 viability	ELG1 repair inh	Nrf2 block
Cc1cccc(NC(=O)c2nc[nH]c2C(=O)NCCCCCCNC(=O)c2[nH]cnc2C(=O)Nc2cccc(C)c2)c1	0%	-3%	9.2µM*	6%
CC(NC(=O)c1cccc(S(=O)(=O)N2CCc3ccccc32)c1)c1ccco1 (stereo not given)	4%	-8%	0%	?
CSc1nc(N)nc2c1ncn2CC(=O)NCC(c1ccccc1)c1ccccc1	6%	4%	?	-5%
C=CCOc1ccc(C2NC(=S)NC3=C2CCc2ccccc23)cc1 (stereo not given)	4%	-3%	5.2µM*	-6%
CCOC(=O)N1CCN(CC(=O)Nc2c(C(=O)OC)[nH]c3ccc(Cl)cc23)CC1	4%	-18%	?	?
O=C(NC(=S)Nc1ccccc1N1CCCC1)c1ccco1	14µM*	2%	-5%	4%
COc1cc(CC(=O)OCC(=O)Nc2sccc2C(N)=O)cc(OC)c1OC	0%	-6%	7.3µM*	-32%
COc1ccccc1NS(=O)(=O)c1cccc(C(=O)N/N=C/c2c(C)nn(-c3ccccc3)c2N2CCCC2)c1	3%	-2%	?	18µM*
O=c1c2ccc(Cl)cc2nc(-c2ccc([N+](=O)[O-])cc2)n1O	0%	-5%	9.2µM*	?
C=CCC[C@@H](Cc1ccc(F)cc1)C(=O)OC[C@@H](NC(=O)[C@@H](CC=C)CC(=O)N(CCO)Cc1ccccc1)c1ccccc1	-4%	?	21µM*	23µM*
COc1ccc(NC(=O)C(NS(=O)(=O)c2cccc3nsnc23)C(C)C)cc1 (stereo not given)	-1%	1%	·	14%
Cc1cccc(NC(=O)CSc2nc3nc(C)cc(C)n3n2)c1	-1%	-8%	-4%	?
CC(/C=N/NC(=O)c1cccs1)=C\c1ccccc1	17%	9%	?	?
C=CC(=O)Nc1cccc(Oc2ccnc3[nH]ccc23)c1	9%	?	·	-11%
Cc1onc(-c2ccccc2Cl)c1C(=O)NCc1cccnc1	1%	6%	-1%	·
CN(Cc1ccccc1)C(=O)c1ccc2c(c1)N(Cc1ccc(Cl)cc1)C(=O)c1ccccc1S2=O (stereo not given)	0%	-29%	·	21µM*
CCOc1ccccc1C1NC(=O)NC(C)=C1C(=O)OC1CCCCC1 (stereo not given)	0%	-26%	0%	21µM*
Cc1ccc(C)c(N2CCN(C(=O)CCS(=O)(=O)c3ccc4c(c3)NC(=O)CO4)CC2)c1	-1%	-10%	?	8.2µM*
COc1ccc(NC(=O)c2oc3ccccc3c2NC(=O)c2cc(OC)c(OC)c(OC)c2)cc1	0%	1%	·	?
COc1ccc(NS(=O)(=O)c2ccc3c(c2)OCCO3)cc1OC	0%	-12%	2.3µM*	21µM*
C[n+]1c(/C=C/c2ccc3c(c2)OCO3)ccc2ccccc21	3%	0%	?	?
N#Cc1ccsc1NC(=O)CCS(=O)(=O)c1ccccc1	14µM*	-1%	16%	-15%
CCOc1ccc(NS(=O)(=O)c2ccc(NC(=O)c3ccccn3)cc2)cc1	-1%	-11%	5%	15µM*
COc1ccc(CNC(=O)Cc2c(C)c3c(cc(C)c4c(C)c(C)oc43)oc2=O)cc1	0%	6%	·	16%
CCOC(=O)c1sc2nc(C)nc(NCCc3ccccn3)c2c1C	1%	0%	21µM*	?
CC(C)CC(C)N1CCC(n2nccc2NC(=O)CCc2ccccc2)CC1 (stereo not given)	1%	-3%	?	9%
N#Cc1c(C(F)(F)F)cc(-c2cccs2)nc1SCc1cccnc1	8%	?	?	13µM*
